High-throughput results deposited in PubChem by several laboratories.
This is a sample that favours compounds with a hit; in the whole collection about 27% have one here.
CYP2C19 act: cytochrome P450 2C19 (human) activation; recombinant CYP2C19, luciferin-H EGE luminescence; active compounds read high; 0 = fully inhibited enzyme, 1 = untreated enzyme; activation factor at 5 µM; 96,000 tested, under 10 active; AID 1025;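 active = activation factor of at least 2 at 5 µM in the primary screen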;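 note: 0 = wells with 2.5 mM tranylcypromine and 1 = vehicle-only wells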
CYP2C9 inhib: human CYP2C9 inhibition; P11712; CYP2C9 Supersomes, luciferin-H conversion, luminescence; inhibition, % at 5 µM; actives 20% (n = 96,000);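 active = blocking of liver enzyme CYP2C9 beyond about 50% at 5 µM, limit read from the data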
Target sequence (P11712 whole entry, looked up): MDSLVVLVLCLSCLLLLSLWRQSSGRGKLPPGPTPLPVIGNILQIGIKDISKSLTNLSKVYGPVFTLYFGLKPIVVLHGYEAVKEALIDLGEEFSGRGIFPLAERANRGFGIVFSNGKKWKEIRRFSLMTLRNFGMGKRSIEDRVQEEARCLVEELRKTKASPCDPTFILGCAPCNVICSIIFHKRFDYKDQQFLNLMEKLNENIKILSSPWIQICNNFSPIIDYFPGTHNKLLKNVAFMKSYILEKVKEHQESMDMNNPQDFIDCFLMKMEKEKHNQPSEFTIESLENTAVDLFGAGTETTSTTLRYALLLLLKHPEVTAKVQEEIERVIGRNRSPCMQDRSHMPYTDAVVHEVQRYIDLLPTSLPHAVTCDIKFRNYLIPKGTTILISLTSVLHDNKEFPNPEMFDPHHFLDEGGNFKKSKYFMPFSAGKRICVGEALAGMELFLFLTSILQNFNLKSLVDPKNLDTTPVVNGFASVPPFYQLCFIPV
Cav32 inh: human Cav3.2 channel inhibition, primary screen | Cav3.2-expressing cells, Fluo-4 calcium fluorescence FDSS; active compounds read low | O95180 | actives 4% (n = 100,000) | B-score at 10 µM;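 active = single-dose well whose peak fluorescence ratio is a statistical outlier from its plate by either plate-standardised score or position-corrected B-score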
CYP2C9 act: CYP2C9 (human) activation. actives 1.4% (n = 96,000). recombinant CYP2C9, luciferin-H conversion, luminescence; active compounds read high; factor 1 = untreated enzyme, 0 = blocked. activation factor at 5 µM. AID 1024. P11712;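 active = activation factor of 2 or more for CYP2C9 at a 5 µM dose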;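 note: 0 = sulfaphenazole-blocked wells and 1 = vehicle-only wells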
CYP2C19 inh: human CYP2C19 inhibition | inhibition, % at 5 µM | actives 21% (n = 96,000) | CYP2C19 Supersomes, luciferin-H EGE luminescence, 30 min;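 active = CYP2C19 inhibition above a set limit at 5 µM in the primary screen, cut at about 50% in these data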;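 note: plate controls were negative control wells for no effect and 2.5 mM tranylcypromine positive control for full effect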
Starred values were filed as active, the others as inactive; · = no result shown.

SMILES	CYP2C19 act	CYP2C9 inhib	Cav32 inh	CYP2C9 act	CYP2C19 inh
Cc1ccc(-c2nn(CC(=O)O)c(=O)c3ccccc23)cc1	·	·	-0.039	·	·
Cn1nnc2cc(C(=O)N3CCC(c4ccccc4)C3)ccc21 (stereo unspecified)	0.2	25	0.25	0.7	80*
CCCn1nnc(NC(=O)c2cccc(OCc3ccccc3)c2)n1	0.5	61*	-1.3	0.4	47
CCOC(=O)c1cnn(-c2cc(Oc3ccccc3C)ncn2)c1N	0.9	14	0.46	0.9	12
Cc1ccc(S(=O)(=O)NCCSc2nnc(N)s2)cc1	0	-99	0.59	2*	96*
CCOC(=O)c1ccccc1NC(=O)c1ccccc1N(C)S(C)(=O)=O	0.2	43	·	0.6	76*
Cc1nn(-c2ccccc2)c(Cl)c1C(=O)Nc1nnc(C2CCCC2)s1	0.6	94*	-5*	0.1	44
COc1ccc(OC)c(C(=O)CN2C(=O)NC(C)(c3ccccc3)C2=O)c1 (stereo unspecified)	0	-96	0.09	2*	99*
CN(c1ccccc1C(=O)Nc1ccc(S(=O)(=O)N2CCCCC2)cc1)S(C)(=O)=O	1.1	16	0.82	0.8	-12
CNC(=O)c1cc2cc(OC)ccc2n1CCN(Cc1ccccc1)Cc1ccccc1	0.1	67*	0.15	0.3	92*
O=C(CSc1nnc(COc2cccc3cccnc23)o1)N1CCN(C(=O)c2ccco2)CC1	·	·	0.014	·	·
Cc1ccc(NC(=O)N2CCCC2C(=O)Nc2ccc(-n3cnnn3)c(C)c2)cc1 (stereo unspecified)	·	·	0.42	·	·
COc1ccc(OC)c(S(=O)(=O)N2CCN(C34CC5CC(CC(C5)C3)C4)CC2)c1	0.8	-24	0.79	1.2	16
CC(SCc1ccccc1)C(=O)NC1CCCC1 (stereo unspecified)	0.2	74*	-0.38	0.3	83*
C/C(CC(=O)Nc1cccc(Cl)c1)=N\NC(=O)Cc1ccc(Cl)cc1	0.9	34	-9.1*	0.7	8
CCOc1ccc(NC(=O)CSc2nnc(C)n2CCCOC)cc1	0.7	9	0.075	0.9	27
Cc1ccccc1NC(=S)NNC(=O)c1csc2c1CCC(C)C2 (stereo unspecified)	0	66*	-2.5	0.3	98*
Cc1ccccc1Cn1c(=O)c2c(nc3n2CCCN3Cc2ccccc2)n(C)c1=O	·	·	-3.8	·	·
Cc1nn(-c2ccccc2)c(Cl)c1C(=O)NCC(=O)O	1.2	-13	-1.4	1.1	-18
CCCOc1ccc2ccccc2c1/C=N/n1c(C)nnc1-n1nc(C)cc1C	0.2	18	-3.3*	0.8	83*
COc1cccc(CSc2nnc(-c3ccco3)n2C)c1	0.1	17	0.1	0.8	95*
Cc1ccc(C(=O)Nc2cccc(C(=O)NCc3ccco3)c2)cc1	0.9	83*	·	0.2	12
COc1ccnc(CS(=O)c2nc3cc(OC(F)F)ccc3[nH]2)c1OC (stereo unspecified)	·	·	-0.059	·	·
CCn1c(SCc2nc(-c3ccccc3)no2)nnc1-c1cccs1	0.5	52*	-0.79	0.5	51*
CCCCCCC1CC(CSc2ncn[nH]2)OC1=O (stereo unspecified)	0.1	67*	0.47	0.3	91*
SMILES	CYP2C19 act	CYP2C9 inhib	Cav32 inh	CYP2C9 act	CYP2C19 inh
Cc1ccc(C(=O)Nc2ccccc2C(=O)NC(C(=O)O)C(C)C)cc1 (stereo unspecified)	·	·	-0.16	·	·
O=C(CS(=O)(=O)c1cn(Cc2cccc(F)c2)c2ccccc12)N1CCOCC1	0.7	13	0.24	0.9	34
CCC(Oc1ccccc1)C(=O)Nc1nnc(C)s1 (stereo unspecified)	0.6	63*	0.093	0.4	41
COc1ccc(OCC(O)CN2C(=O)c3ccccc3S2(=O)=O)cc1 (stereo unspecified)	0.1	49	0.072	0.5	92*
O=C(COC(=O)c1cc(S(=O)(=O)N2CCCCC2)ccc1N1CCOCC1)NC1CCCCC1	0.7	44	-0.33	0.6	32
O=C(CCN1C(=O)COc2ccccc21)NCc1cccs1	0.2	-10	0.38	1.1	84*
CCCc1nc(SCC(=O)Nc2cc(C)on2)c2ccccc2n1	0.9	32	·	0.7	10
CCOc1cc(C(c2c(C)[nH][nH]c2=O)c2c(C)[nH][nH]c2=O)ccc1OC(=O)c1cccc([N+](=O)[O-])c1	0.6	54*	0.035	0.5	41
